Results taken from PubChem BioAssay (NCATS).
Inconclusive results are not listed. Calls of active or inactive are those of the source. Unless noted, the call rests on the fitted dose curve; in most records, active means well fitted curve in either direction with a large enough effect (not every such curve was filed as active); inconclusive means small, poorly fitted or top-dose-only effect, or another doubt; inactive means flat fitted curve, though single readings scatter.

Tests used:
[1] = target: Lysosomal acid glucosylceramidase (Homo sapiens) (UniProt P04062); assay: Glucocerebrosidase-p2 (AID 348; in the data active means potency below about 10 µM; further: potency means the concentration at half of the fitted maximal effect); details: purified GBA, blue fluorogenic substrate, 40 min
Lysosomal acid glucosylceramidase (Homo sapiens), sequence (P04062 whole entry, looked up): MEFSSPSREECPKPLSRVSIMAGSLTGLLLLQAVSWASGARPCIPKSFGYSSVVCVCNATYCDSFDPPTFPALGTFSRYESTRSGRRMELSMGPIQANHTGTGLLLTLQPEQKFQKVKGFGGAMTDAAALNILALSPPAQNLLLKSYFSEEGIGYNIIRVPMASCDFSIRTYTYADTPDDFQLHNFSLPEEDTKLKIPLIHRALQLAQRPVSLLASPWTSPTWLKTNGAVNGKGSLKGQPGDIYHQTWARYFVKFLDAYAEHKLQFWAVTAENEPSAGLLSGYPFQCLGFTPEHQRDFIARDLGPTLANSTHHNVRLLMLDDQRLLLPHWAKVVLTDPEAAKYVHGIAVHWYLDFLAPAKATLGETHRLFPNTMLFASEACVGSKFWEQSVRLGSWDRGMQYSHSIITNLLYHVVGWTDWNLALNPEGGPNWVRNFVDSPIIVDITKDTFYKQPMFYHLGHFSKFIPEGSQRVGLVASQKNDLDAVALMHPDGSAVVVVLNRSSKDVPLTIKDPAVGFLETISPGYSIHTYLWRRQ
Summary of the method: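 Compounds titrated from 0.6 nM upwards against 0.2 nM enzyme in pH 5.9 citric acid/KH2PO4, taurocholate, tween-20; blue fluorogenic substrate 80 uM, 40 min room temperature, stopped and read Ex 365/Em 440 for AC50.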

[2] = AP1 Signaling Pathway (AID 357); details: ME-180 AP-1-bla reporter, EGF-induced, beta-lactamase ratio, 5 h; at 7.69 µM (top of the series) unless noted;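 further: ME-180 reporter cells stimulated with EGF at its EC50 level; on the % scale 0 is the no-effect control and ±100 the full control effect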
Summary of the method: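 In this screen, ME-180 cells in Opti-MEM with 0.5% dialyzed FBS received EC50 EGF and compound titrations for 5 h. AP-1 reporter beta-lactamase was detected via CCF4 ratio, giving AC50 for positive and negative modulators.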

[3] = NFAT Signaling Pathway (AID 444); details: Jurkat NFAT-bla M1, carbachol, beta-lactamase ratio, 5 h; at 7.69 µM (top of the series) unless noted;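 further: carbachol stimulus at about its EC50 of 1 µM final; on the % scale 0 is the no-effect control and ±100 the full control effect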
Summary of the method: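 Jurkat cells with NFAT-driven β-lactamase reporter and co-expressed M1 receptor, stimulated with carbachol (final 1 uM, ~EC50), compound titration, 5 h at 37 °C. CCF4 loaded 1 h at RT; 460/530 nm ratio gave %activity and AC50.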

[4] = Stat Signaling Pathway (AID 446); details: ME-180 (cervical carcinoma) SIE beta-lactamase reporter, IL-6 stimulated, 5 h; at 7.69 µM (top of the series) unless noted;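 further: ME-180 cervical cancer cells given 40 pM IL-6 alongside compound; SIE-controlled beta-lactamase reporter measured as 460/530 nm FRET emission ratio; on the % scale 0 is the no-effect control and ±100 the full control effect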
Summary of the method: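 IL-6/STAT signaling read in ME-180 cells via an SIE beta-lactamase reporter. Stimulus was 40 pM IL-6 (its AC50) for 5 hrs, so both activation and inhibition register.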

[5] = target: Glucocorticoid receptor (Homo sapiens) (UniProt P04150); assay: GR-GFP Redistribution (AID 450;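 active means compounds whose dose series gives a full or clear partial fitted curve of increased nuclear translocation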; further: potency means the concentration at half of the fitted maximal effect); details: U2OS GR-GFP nuclear translocation, laser cytometry, 2 h
Glucocorticoid receptor (Homo sapiens), sequence (P04150 whole entry, looked up, the tested form may be a part): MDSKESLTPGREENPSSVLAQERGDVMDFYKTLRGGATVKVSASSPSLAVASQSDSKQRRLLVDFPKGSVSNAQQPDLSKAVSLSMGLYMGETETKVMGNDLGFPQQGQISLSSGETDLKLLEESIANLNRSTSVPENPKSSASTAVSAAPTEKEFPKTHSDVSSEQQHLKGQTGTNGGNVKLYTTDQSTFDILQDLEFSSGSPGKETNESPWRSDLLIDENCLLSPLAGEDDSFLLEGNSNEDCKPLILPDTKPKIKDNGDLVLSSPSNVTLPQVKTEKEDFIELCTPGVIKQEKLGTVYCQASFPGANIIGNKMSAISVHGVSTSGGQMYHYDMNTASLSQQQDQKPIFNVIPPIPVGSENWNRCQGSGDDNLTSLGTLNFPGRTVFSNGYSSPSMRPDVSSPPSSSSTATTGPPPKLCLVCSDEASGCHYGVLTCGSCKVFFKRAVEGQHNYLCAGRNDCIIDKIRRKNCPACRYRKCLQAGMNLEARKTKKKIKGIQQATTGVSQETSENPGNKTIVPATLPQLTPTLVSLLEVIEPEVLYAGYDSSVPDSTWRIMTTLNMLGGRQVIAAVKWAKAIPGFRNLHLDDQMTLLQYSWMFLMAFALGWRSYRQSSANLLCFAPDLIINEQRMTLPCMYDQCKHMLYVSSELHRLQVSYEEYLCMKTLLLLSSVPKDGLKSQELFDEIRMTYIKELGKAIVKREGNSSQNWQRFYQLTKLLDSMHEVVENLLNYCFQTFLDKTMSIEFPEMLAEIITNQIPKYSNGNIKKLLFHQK

[6] = target: Glucocorticoid receptor (Homo sapiens) (UniProt P04150); assay: GR-EFC Redistribution (AID 451; calls by dose curve; further: potency means the concentration at half of the fitted maximal effect); details: CHO-K1 GR-EFC translocation, beta-gal luminescence, 2 h
Summary of the method: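 CHO-K1 cells expressing nuclear EA and GR-ED fragments of b-gal; compounds titrated up to 46 uM final, 2 h at 37 C. GR nuclear translocation read as complemented b-gal luminescence after 1 h RT detection.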

[7] = target: Mitogen-activated protein kinase 10 (Mus musculus) (UniProt Q61831); assay: JNK3 AlphaScreen Assay (AID 530); details: JNK3 lysate, c-Jun phosphorylation; series mostly up to 57.1 µM;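 further: kinase came from lysate of stimulated human HepG2 cells; signal reports phosphorylation of biotinylated GST-cJun 1-79 at Ser73 with 10 µM ATP; on the % scale 0 is the no-effect control and ±100 the full control effect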
Summary of the method: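 qHTS format: compounds tested as titrations against IL-1beta/TNF-alpha-activated HepG2 lysate JNK3 with biotin-GST-cJun substrate and 10 uM ATP at room temperature. Loss of anti-phospho-cJun AlphaScreen signal indicates inhibition.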

[8] = target: 3',5'-cyclic-AMP phosphodiesterase 4B (Homo sapiens) (UniProt Q07343); assay: qHTS Assay for Inhibitors of PDE-IV (AID 607; active means well fitted activation curve with a large enough effect in the main read-out, with a control signal flat, not every such curve was filed as active; further: % of control where 0% means no effect); details: HEK293 ACTOne CNG channel cells, membrane potential fluorescence; series mostly up to 22.9 µM
3',5'-cyclic-AMP phosphodiesterase 4B (Homo sapiens), sequence (Q07343 whole entry, looked up): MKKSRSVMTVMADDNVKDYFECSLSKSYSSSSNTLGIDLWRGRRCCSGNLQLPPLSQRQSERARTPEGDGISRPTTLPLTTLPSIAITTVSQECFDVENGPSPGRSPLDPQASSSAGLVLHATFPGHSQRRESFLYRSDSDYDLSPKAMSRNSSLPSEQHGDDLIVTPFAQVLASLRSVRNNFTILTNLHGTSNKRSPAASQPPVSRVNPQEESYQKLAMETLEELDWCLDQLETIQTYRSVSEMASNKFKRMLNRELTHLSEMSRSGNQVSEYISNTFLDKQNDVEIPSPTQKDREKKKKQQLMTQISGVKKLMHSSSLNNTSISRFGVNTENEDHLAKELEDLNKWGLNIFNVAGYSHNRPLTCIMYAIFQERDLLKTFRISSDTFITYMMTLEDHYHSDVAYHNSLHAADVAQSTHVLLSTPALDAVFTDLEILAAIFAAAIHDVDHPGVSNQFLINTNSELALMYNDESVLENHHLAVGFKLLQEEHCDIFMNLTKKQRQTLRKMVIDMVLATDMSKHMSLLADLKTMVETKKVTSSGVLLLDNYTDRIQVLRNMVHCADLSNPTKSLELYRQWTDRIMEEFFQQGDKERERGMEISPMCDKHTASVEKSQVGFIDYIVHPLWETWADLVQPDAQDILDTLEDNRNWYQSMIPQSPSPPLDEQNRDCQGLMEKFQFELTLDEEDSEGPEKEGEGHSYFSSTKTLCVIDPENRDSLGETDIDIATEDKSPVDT
Summary of the method: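 Live HEK293 cells with a modified cyclic nucleotide-gated (CNG) channel report intracellular cAMP via membrane-potential dye fluorescence (ex 535/em 590 nm). Endogenous PDE-IV was targeted. Compounds were tested at up to 22.9 uM final; RO 20-1724 100 uM served as control.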

[9] = qHTS Assay for Lipid Storage Modulators (AID 1519; calls by dose curve); details: Drosophila S3 cells, BODIPY lipid droplet/cell ratio, laser cytometry, cells loaded with oleic acid; for activity change, negative = inhibition: at 57.5 µM (top of the series)
Summary of the method: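 Cells seeded at 5,000 per well were treated with compounds over a concentration series and loaded with oleic acid (400 uM, as added). Lipid droplet fluorescence (488 nm excitation, 500-530 nm channel) was read by laser-scanning cytometry and normalized to 20 uM Triacsin C.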

[10] = target: Dual specificity protein kinase CLK4 (Homo sapiens) (UniProt Q9HAZ1); assay: qHTS Assay for Inhibitors of CDC-like Kinase 4 (Kinase-Glo Assay) (AID 1770; active means well fitted curve in the direction sought with a large enough effect; an effect the other way counts as inactive or inconclusive; further: nearly all actives have a fitted effect of over 65% in size; further: potency means the concentration at half of the fitted maximal effect); details: recombinant Clk4, Kinase-Glo ATP depletion luminescence; series mostly up to 66.7 µM
Dual specificity protein kinase CLK4 (Homo sapiens), sequence (Q9HAZ1 whole entry, looked up): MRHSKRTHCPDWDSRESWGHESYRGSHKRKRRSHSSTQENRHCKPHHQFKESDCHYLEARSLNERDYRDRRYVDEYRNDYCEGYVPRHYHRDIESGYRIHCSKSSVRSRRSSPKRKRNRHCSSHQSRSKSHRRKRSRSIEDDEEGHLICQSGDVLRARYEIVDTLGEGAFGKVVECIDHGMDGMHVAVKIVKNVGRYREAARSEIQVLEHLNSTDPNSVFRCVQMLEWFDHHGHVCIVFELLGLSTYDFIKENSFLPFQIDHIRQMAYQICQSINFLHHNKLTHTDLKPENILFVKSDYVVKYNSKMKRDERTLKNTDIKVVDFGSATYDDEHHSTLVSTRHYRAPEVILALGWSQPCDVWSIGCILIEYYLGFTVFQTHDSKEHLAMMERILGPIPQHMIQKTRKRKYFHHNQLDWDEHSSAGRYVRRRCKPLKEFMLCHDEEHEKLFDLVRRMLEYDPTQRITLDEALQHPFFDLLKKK
Summary of the method: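 Recombinant human Clk4 (25 nM) phosphorylated RS repeat peptide (100 uM) with 1 uM ATP in Tris pH 7.5/MgCl2/EGTA/DTT/Triton buffer for 4.5 h at room temperature. Residual ATP was quantified by Kinase-Glo luciferase luminescence.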

[11] = target: Dual specificity protein kinase CLK4 (Homo sapiens) (UniProt Q9HAZ1); assay: qHTS Assay for Inhibitors of CDC-like Kinase 4 (ADP-Glo Assay) (AID 1771; active means well fitted curve in the direction sought with a large enough effect; an effect the other way counts as inactive or inconclusive; further: nearly all actives have a fitted effect of over 70% in size; further: potency means the concentration at half of the fitted maximal effect); details: recombinant CLK4, ADP-Glo luminescence; series mostly up to 80 µM
Summary of the method: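 Clk4 (25 nM) was incubated 1 hr at room temperature with 100 uM RS repeat peptide and 1 uM ATP in buffer with 2 mM MgCl2, 0.5 mM EGTA, 2.5 mM DTT. ADP formed was quantified by ADP-Glo luminescence.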

[12] = target: Ubiquitin carboxyl-terminal hydrolase 1 (Homo sapiens) (UniProt O94782); assay: Inhibitors of USP1/UAF1: Pilot qHTS (AID 504865; active means well fitted curve in the direction sought with a large enough effect; an effect the other way counts as inactive or inconclusive;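 further: rhodamine fluorescence freed from ubiquitin-rhodamine substrate followed over time; top concentration of the series differs between compounds; on the % scale 0 is the no-effect control and ±100 the full control effect; nearly all actives have a fitted effect of over 35% in size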); details: purified USP1/UAF1, Ub-rhodamine cleavage fluorescence; series mostly up to 54.9 µM
Ubiquitin carboxyl-terminal hydrolase 1 (Homo sapiens), sequence (O94782 whole entry, looked up): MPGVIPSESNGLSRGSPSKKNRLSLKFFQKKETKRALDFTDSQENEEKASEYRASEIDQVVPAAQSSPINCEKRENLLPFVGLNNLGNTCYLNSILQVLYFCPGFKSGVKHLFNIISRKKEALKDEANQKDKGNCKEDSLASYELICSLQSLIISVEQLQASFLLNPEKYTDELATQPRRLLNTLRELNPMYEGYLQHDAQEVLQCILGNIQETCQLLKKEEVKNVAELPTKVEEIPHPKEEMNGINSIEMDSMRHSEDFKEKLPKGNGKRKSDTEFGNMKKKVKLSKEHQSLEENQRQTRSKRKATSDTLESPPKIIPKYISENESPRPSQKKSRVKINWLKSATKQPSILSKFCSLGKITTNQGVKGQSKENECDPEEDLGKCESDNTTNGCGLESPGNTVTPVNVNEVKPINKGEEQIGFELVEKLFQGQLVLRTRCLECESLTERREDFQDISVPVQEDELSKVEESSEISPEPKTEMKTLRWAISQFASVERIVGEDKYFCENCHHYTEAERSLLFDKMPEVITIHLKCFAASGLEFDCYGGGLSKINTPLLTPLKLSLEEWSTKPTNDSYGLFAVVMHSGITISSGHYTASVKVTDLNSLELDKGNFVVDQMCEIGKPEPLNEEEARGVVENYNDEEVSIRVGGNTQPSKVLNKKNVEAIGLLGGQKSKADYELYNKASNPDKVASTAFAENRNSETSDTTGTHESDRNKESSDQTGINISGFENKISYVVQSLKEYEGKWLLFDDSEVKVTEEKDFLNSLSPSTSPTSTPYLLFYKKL
Summary of the method: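 USP1/UAF1 complex (1nM) preincubated with compound 15 min at room temperature, then Ub-Rho substrate (150nM final) added. Fluorescence read kinetically at 480/540 nm, 6 reads every 60 seconds. Buffer: 50mM HEPES pH 7.8, 0.5mM EDTA, 0.1 mg/ml BSA, 1mM TCEP, 0.01% Tween-20.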

[13] = target: Dual specificity protein kinase CLK4 (Homo sapiens) (UniProt Q9HAZ1); assay: qHTS Assay for Inhibitors of CDC-like Kinase 4 (ADP-FP Assay) (AID 1795; active means well fitted curve in the direction sought with a large enough effect; an effect the other way counts as inactive or inconclusive; further: nearly all actives have a fitted effect of over 60% in size; further: potency means the concentration at half of the fitted maximal effect); details: Transcreener ADP fluorescence polarization; series mostly up to 50 µM
Summary of the method: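 Recombinant human Clk4 (6.25 nM) phosphorylated RS repeat peptide (100 uM) with 1 uM ATP in Tris pH 7.5/MgCl2/EGTA/DTT/Triton buffer for one hour. ADP was quantified by Transcreener competitive fluorescence polarization against an ADP calibration curve.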

[14] = target: Cytochrome P450 1A2 (Homo sapiens) (UniProt P05177); assay: p450-cyp1a2 (AID 410; calls by dose curve; further: potency means the concentration at half of the fitted maximal effect;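 on activity change, negative = inhibition: -100% = full effect of reference inhibitor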); details: recombinant CYP1A2, luciferin-ME demethylation, luminescence; series mostly up to 57 µM
Cytochrome P450 1A2 (Homo sapiens), sequence (P05177 whole entry, looked up): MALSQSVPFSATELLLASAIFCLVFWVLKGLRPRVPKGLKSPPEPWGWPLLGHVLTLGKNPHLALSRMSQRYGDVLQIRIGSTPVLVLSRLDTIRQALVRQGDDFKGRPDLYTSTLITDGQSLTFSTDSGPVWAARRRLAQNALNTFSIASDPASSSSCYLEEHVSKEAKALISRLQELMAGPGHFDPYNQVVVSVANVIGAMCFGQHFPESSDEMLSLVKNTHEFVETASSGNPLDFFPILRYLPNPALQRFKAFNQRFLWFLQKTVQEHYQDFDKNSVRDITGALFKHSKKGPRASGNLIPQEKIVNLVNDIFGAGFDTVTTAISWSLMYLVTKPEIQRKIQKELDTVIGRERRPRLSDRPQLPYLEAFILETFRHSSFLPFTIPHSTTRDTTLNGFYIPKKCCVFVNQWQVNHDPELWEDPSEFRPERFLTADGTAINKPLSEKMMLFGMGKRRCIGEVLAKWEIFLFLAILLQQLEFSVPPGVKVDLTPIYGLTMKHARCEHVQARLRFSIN
Summary of the method: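 Human CYP1A2 (20nM) demethylated Luciferin-ME at its Km (100uM) in 100mM KPO4. After 10 min compound preincubation, NADPH regeneration ran the reaction 60 min at room temperature. Luciferin was read by luminescence, normalized to 57 uM furafylline.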

[15] = Confirmation and Secondary Assay for Modulators of Hemoglobin Beta Chain Splicing at IVS2 654 locus (AID 910; active means well fitted curve in the direction sought with a large enough effect; an effect the other way counts as inactive or inconclusive;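 further: HeLa cells stably carrying EGFP split by mutant beta-globin IVS2-654 intron; % of control where 0% means no effect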); details: HeLa EGFP-654 splicing reporter, GFP fluorescence, 48 h; series mostly up to 38.3 µM
Summary of the method: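 HeLa cells stably expressing EGFP interrupted by β-globin IVS2-654 intron, seeded overnight in Opti-MEM/2% FCS, then treated 2 days at 37 °C. Restored splicing read as total peak GFP intensity per well by laser scanning cytometry (488 nm excitation, 500–520 nm emission); 500 nM antisense PNA as control.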

[16] = Confirmation and Secondary Assay for Modulators of Hemoglobin Beta Chain Splicing at IVS2 705 locus (AID 930; active means well fitted curve in the direction sought with a large enough effect; an effect the other way counts as inactive or inconclusive;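 further: HeLa cells stably expressing the EGFP-705 splicing reporter; GFP fluorescence per well restored by corrected splicing of the IVS2-705 intron in EGFP; % of control where 0% means no effect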); details: HeLa EGFP-705 splicing reporter, GFP fluorescence, 48 h; series mostly up to 38.3 µM
Summary of the method: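 Secondary splice-site specificity test uses HeLa expressing CMV-driven EGFP interrupted by IVS2-705; cells were treated 2 days at 37C with 500 nM antisense PNA as positive control.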

[17] = target: Cytochrome P450 3A4 (Homo sapiens) (UniProt P08684); assay: qHTS Assay for Activators of Cytochrome P450 3A4 (AID 885; active means well fitted curve in the direction sought with a large enough effect; an effect the other way counts as inactive or inconclusive; further: nearly all actives have a fitted effect of over 65% in size); details: recombinant CYP3A4, Luciferin-PPXE luminescence, 60 min; series mostly up to 57.1 µM
Cytochrome P450 3A4 (Homo sapiens), sequence (P08684 whole entry, looked up): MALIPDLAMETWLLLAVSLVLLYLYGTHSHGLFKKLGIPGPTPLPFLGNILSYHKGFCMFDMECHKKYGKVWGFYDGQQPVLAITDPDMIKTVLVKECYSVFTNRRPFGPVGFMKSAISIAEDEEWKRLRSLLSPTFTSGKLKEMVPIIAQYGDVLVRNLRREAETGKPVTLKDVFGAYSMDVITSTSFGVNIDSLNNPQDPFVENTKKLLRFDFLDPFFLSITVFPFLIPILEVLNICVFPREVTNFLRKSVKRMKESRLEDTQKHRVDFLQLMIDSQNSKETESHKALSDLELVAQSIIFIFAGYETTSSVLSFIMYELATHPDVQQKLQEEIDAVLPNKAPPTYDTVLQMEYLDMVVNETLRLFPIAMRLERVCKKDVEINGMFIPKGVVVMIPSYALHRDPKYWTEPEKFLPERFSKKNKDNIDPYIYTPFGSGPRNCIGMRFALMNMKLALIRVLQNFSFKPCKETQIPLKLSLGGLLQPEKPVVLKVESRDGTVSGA
Summary of the method: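 Quantitative HTS format: compounds preincubated with 20nM human CYP3A4 and Luciferin-PPXE substrate at KM, reaction started by NADPH regeneration, stopped after 60 min, luciferase luminescence read 20 min later.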

[18] = target: Cytochrome P450 2D6 (Homo sapiens) (UniProt P10635); assay: qHTS Assay for Inhibitors and Substrates of Cytochrome P450 2D6 (AID 891; active means well fitted curve in the direction sought with a large enough effect; an effect the other way counts as inactive or inconclusive; further: potency means the concentration at half of the fitted maximal effect; nearly all actives have a fitted effect of over 60% in size); details: recombinant CYP2D6, luciferin-ME EGE luminescence; series mostly up to 57.1 µM
Cytochrome P450 2D6 (Homo sapiens), sequence (P10635 whole entry, looked up): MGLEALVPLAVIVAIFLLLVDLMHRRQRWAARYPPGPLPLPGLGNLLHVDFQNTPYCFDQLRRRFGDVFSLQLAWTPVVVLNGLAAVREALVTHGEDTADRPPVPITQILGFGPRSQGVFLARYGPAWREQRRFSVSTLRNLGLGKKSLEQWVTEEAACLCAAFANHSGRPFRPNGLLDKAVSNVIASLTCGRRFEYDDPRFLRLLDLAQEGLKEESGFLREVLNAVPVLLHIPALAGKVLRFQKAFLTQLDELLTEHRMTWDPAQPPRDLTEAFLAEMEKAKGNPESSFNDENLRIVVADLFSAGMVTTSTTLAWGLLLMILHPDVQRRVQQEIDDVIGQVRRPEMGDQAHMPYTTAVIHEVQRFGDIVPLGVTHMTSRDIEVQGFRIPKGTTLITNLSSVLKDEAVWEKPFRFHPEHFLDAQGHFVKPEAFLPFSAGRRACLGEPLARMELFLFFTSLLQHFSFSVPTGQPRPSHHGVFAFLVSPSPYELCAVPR
Summary of the method: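 Human CYP2D6 (5 nM) with 30 uM Luciferin-ME EGE (at Km) in 100 mM KPO4, compound preincubated 10 min, then NADPH regeneration system for 60 min at room temperature. Luciferin read by luminescence; normalized to 1.43 uM quinidine.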

[19] = Primary qHTS for small molecule stabilizers of the endoplasmic reticulum resident proteome: Secreted ER Calcium Modulated Protein (SERCaMP) assay (AID 1508630; active means well fitted curve in the direction sought with a large enough effect; an effect the other way counts as inactive or inconclusive; further: on the % scale 0 is the no-effect control and ±100 the full control effect); details: SH-SY5Y GLuc-SERCaMP (Gaussia luciferase released on ER calcium loss) secretion, thapsigargin, luminescence; series mostly up to 38.4 µM
Summary of the method: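 GLuc-SERCaMP-expressing SH-SY5Y cells, pretreated 16 h with compound, are challenged with thapsigargin to empty ER calcium stores; after 4 h, coelenterazine is added directly to the medium and luminescence is imaged.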

[20] = measured here: cell count channel max response
[21] = measured here: lipid channel max response

CC(=O)NCCNc1nc(-c2cccnc2)nc2ccccc12
inactive: Potency [1] > 11.4 µM | activity change, negative = inhibition [2] 5.7% | activity change, negative = inhibition [3] 0.668% | activity, negative = inhibition [4] 1.25% | Potency [5] > 46 µM | Potency [6] > 46 µM | outcome [7] | Potency [8] | activity change, negative = inhibition [9] 5.64% | Potency [12]
21.4%: max response [9, 20]
27.2%: max response [9, 21]
active: Potency [10] 25.1 µM | Potency [11] 14.1 µM

CN(C)c1ncc2ncc(=O)n(C[C@H]3CCCO3)c2n1
inactive: activity change, negative = inhibition [2] -16.4% | activity change, negative = inhibition [3] -6.33% | activity, negative = inhibition [4] -10.5% | Potency [5] > 9.22 µM | Potency [6] > 46 µM | outcome [7] | Potency [8] | activity change, negative = inhibition [9] 5.33% | Potency [13] | Potency [12]
-7.9%: max response [9, 20]
-4.59%: max response [9, 21]

CN1CCN(c2cc(-c3ccccc3C(F)(F)F)ncn2)CC1
active: Potency [14] 12.6 µM
20.3%: max response [9, 20]
inactive: Potency [1] > 11.4 µM | activity change, negative = inhibition [2] 8.33% | activity change, negative = inhibition [3] -29.9% | activity, negative = inhibition [4] 8.15% | Potency [5] > 46 µM | Potency [6] > 46 µM | outcome [7] | Potency [8] | outcome [15] | outcome [16] | activity change, negative = inhibition [9] 9.46% | Potency [12]
26.3%: max response [9, 21]

CC(=O)NCCNc1ncnc2ccc(-c3cccc(NS(C)(=O)=O)c3)cc12
24.3%: max response [9, 20]
active: Potency [14] 15.8 µM | Potency [10] 12.6 µM | Potency [11] 12.6 µM | Potency [13] 8.91 µM
24.6%: max response [9, 21]
inactive: Potency [1] > 11.4 µM | activity change, negative = inhibition [2] 3.51% | activity change, negative = inhibition [3] 7.81% | activity, negative = inhibition [4] 6.44% | Potency [5] > 46 µM | Potency [6] > 46 µM | outcome [7] | Potency [8] | Potency [17] | activity change, negative = inhibition [9] 1.93% | Potency [12]

O=c1cnc2cnc(Oc3cccc(Cl)c3)nc2n1C[C@H]1CCCO1
22.7%: max response [9, 20]
29.8%: max response [9, 21]
active: Potency [14] 5.01 µM
inactive: activity change, negative = inhibition [2] -1.71% | activity change, negative = inhibition [3] 1.72% | activity, negative = inhibition [4] -13.3% | Potency [5] > 9.22 µM | Potency [6] > 46 µM | outcome [7] | Potency [8] | activity change, negative = inhibition [9] 5.57% | Potency [10] | Potency [11] | Potency [13] | Potency [12]

Cc1noc(C)c1C(=O)N1CCC[C@@]2(CCN(Cc3ccccc3)C2)C1
active: Potency [18] 7.94 µM
inactive: Potency [1] > 11.4 µM | activity change, negative = inhibition [2] -8.33% | Potency [14] | activity, negative = inhibition [4] 3.42% | Potency [6] > 46 µM | outcome [7] | Potency [8] | Potency [17] | Potency [19]
